The panel holds about 79,000 compounds, 15% with a hit somewhere; the sample as a whole holds those more often. Unmarked numbers belong to inactive results. Activity calls are given as the source filed them. Cut-off read from the data, not from the text of the source: active = growth inhibition above about 70%; inactive = the rest. Where a SMILES comes first, the peptide text is derived from it. The star is where a group is joined. Cbz = O=C(OCc1ccccc1)*
Legend:
[1] = NCI Yeast Anticancer Drug Screen. Data for the rad50 strain (AID 155);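 note: 0% = growth of vehicle-only cultures of the same strain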; details: S. cerevisiae rad50 strain growth inhibition, stronger effect = higher value
In short: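 A DNA repair-deficient yeast mutant serves as the test organism; compound-induced growth inhibition is calculated against vehicle-treated cells.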

[2] = NCI Yeast Anticancer Drug Screen. Data for the mec2-1 strain (AID 157); details: S. cerevisiae mec2-1 strain, stronger effect = higher value
In short: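 Each compound was tested on mec2-1 yeast, a strain altered in DNA damage repair or cell cycle control. Growth inhibition is reported relative to vehicle.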

[3] = NCI Yeast Anticancer Drug Screen. Data for the sgs1 mgt1 strain (AID 161);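 note: 0% = growth of cultures given vehicle only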; details: S. cerevisiae sgs1 mgt1 strain, stronger effect = higher value
In short: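 Test agents were incubated with a DNA-repair-mutant yeast strain. Growth was then read and compared against vehicle-treated controls.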

[4] = NCI Yeast Anticancer Drug Screen. Data for the cln2 rad14 strain (AID 165);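 note: 0% = growth equal to vehicle treated cultures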; details: S. cerevisiae cln2 rad14 strain, stronger effect = higher value
In short: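 Test compounds were added to cln2 rad14 yeast cultures; inhibition of growth was then determined by comparison with vehicle treatment.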

[5] = NCI Yeast Anticancer Drug Screen. Data for the bub3 strain (AID 167); details: S. cerevisiae bub3 mutant strain, stronger effect = higher value
In short: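 Inhibition values come from growth of compound-treated mutant yeast normalised to vehicle-treated controls.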

[6] = NCI Yeast Anticancer Drug Screen. Data for the mlh1 rad18 strain (AID 175); details: S. cerevisiae mlh1 rad18 strain growth inhibition, stronger effect = higher value
In short: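 Inhibition values reflect reduced growth of mutant yeast versus vehicle-treated controls following compound exposure; the mutations affect DNA damage repair.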

[7] = at 5.0 µM (retest, dose inferred, filed as 0.5)
[8] = at 50.0 µM (retest, dose inferred, filed as 5.0)

Row | Structure (SMILES) | growth inhibition [1, 7] | growth inhibition [1, 8] | growth inhibition ([1]; at 50.0 µM) | growth inhibition [2, 7] | growth inhibition [2, 8] | growth inhibition ([2]; at 50.0 µM) | growth inhibition [3, 7] | growth inhibition [3, 8] | growth inhibition ([3]; at 50.0 µM) | growth inhibition [4, 7] | growth inhibition [4, 8] | growth inhibition ([4]; at 50.0 µM) | growth inhibition [5, 7] | growth inhibition [5, 8] | growth inhibition ([5]; at 50.0 µM) | growth inhibition [6, 7] | growth inhibition [6, 8] | growth inhibition ([6]; at 50.0 µM)
1 | CCc1ccc(C(=O)O)cc1 | -2% | -2% | 2.7% | -2% | -2% | -11.9% | -1% | 0% | -1.1% | -5% | -17% | 76.7% (active) | -6% | 2% | -15.2% | -5% | -3% | 10%
2 | CCOC(=O)CNC(=O)CNC(=O)CNC(=O)OCc1ccccc1 (Cbz-Gly-Gly-Gly-OEt) | -9% | -3% | 7.6% | -11% | -3% | -0.7% | -7% | 4% | -12.2% | -62% | -4% | 38.5% | -7% | 42% | 13.8% | 1% | -13% | 14.2%
3 | O=C1c2ccccc2C(=O)c2c(NCCNCCO)ccc(O)c21 | 37% | 93% (active) | 85% (active) | 19% | 94% (active) | 84.7% (active) | 51% | 91% (active) | 86.5% (active) | 53% | 60% | 49.7% | 44% | 86% (active) | 85.3% (active) | 24% | 88% (active) | 85.8% (active)
4 | CC(=O)Nc1ccccc1C(O)(c1ccccc1)c1ccccc1 | -2% | 0% | 14.4% | -5% | -2% | 35.2% | -5% | 1% | 16.4% | 2% | -2% | 9.45% | -2% | 2% | 14.7% | -5% | 1% | -31.2%
5 | N=C(N)c1ccc(SCCCCCSc2ccc(C(=N)N)cc2)cc1 | 21% | 56% | 57.2% | 17% | 61% | 74% (active) | 24% | 86% (active) | 76% (active) | 22% | 57% | 44.6% | 23% | 83% (active) | 63.4% | 25% | 87% (active) | 72.3% (active)
6 | O=C(OC1C=C=CS(=O)(=O)CC#C/C=C\1)c1cnc2ccccc2n1 (configuration not stated) | 15% | 96% (active) | 76.9% (active) | -17% | 95% (active) | 75.8% (active) | -28% | 91% (active) | 74.3% (active) | 15% | 90% (active) | 78.5% (active) | -36% | 94% (active) | 79.5% (active) | 19% | 97% (active) | 69.3%
7 | O=C(NC1=Nc2c(ncn2COCCO)S(=O)(=O)[N-]1)c1ccccc1.[Ag+] | 100% (active) | 99% (active) | 98.3% (active) | 100% (active) | 100% (active) | 98.2% (active) | 99% (active) | 99% (active) | 98.5% (active) | 99% (active) | 99% (active) | 86% (active) | 100% (active) | 99% (active) | 98.3% (active) | 99% (active) | 99% (active) | 97.3% (active)
8 | NNc1nc(Nc2ccccc2)nc(Nc2ccccc2)n1 | -8% | 93% (active) | 51.9% | -5% | 10% | 42% | -9% | 56% | 45.5% | -9% | 52% | 37.5% | -4% | 44% | 48.5% | -2% | 51% | 41.6%
9 | CS(=O)(=O)OCC(COS(C)(=O)=O)C(c1ccccc1)c1ccccc1Br (configuration not stated) | 12% | 34% | 28.4% | 7% | 29% | 36% | 14% | 47% | 37.1% | 16% | 44% | 13.1% | -1% | 16% | 5.4% | 7% | 51% | 56.2%
10 | Cc1c2ccccc2c(CCl)c2ccc3ccccc3c12 | 99% (active) | 98% (active) | 97.7% (active) | 100% (active) | 99% (active) | 97.2% (active) | 100% (active) | 99% (active) | 98.3% (active) | 99% (active) | 99% (active) | 97.5% (active) | 99% (active) | 99% (active) | 98.8% (active) | 100% (active) | 99% (active) | 96.8% (active)
11 | C=Cc1cc(N=Nc2ccc([N+](=O)[O-])cc2)ccc1N(C)C | 6% | 12% | 48% | -1% | -2% | 4.2% | 3% | 25% | 4.6% | -2% | -15% | -25.9% | 2% | 6% | 2.55% | -9% | -12% | 47.7%
12 | Cc1ccc(Nc2nc3c(s2)C(=O)c2ccccc2C3=O)cc1 | 37% | 97% (active) | 98.2% (active) | 61% | 98% (active) | 98.8% (active) | 34% | 98% (active) | 98.7% (active) | 3% | 96% (active) | 97.8% (active) | 91% (active) | 97% (active) | 98.7% (active) | 61% | 97% (active) | 97.7% (active)
13 | CCN(CC)CCC(=O)/C=C/c1ccc(C)cc1 | 4% | 97% (active) | 57.4% | 9% | 99% (active) | 10.9% | 4% | 99% (active) | 18.6% | 3% | 97% (active) | 50% | 7% | 99% (active) | 15.1% | 6% | 99% (active) | 24.1%
14 | O=C(O)c1c([N+](=O)[O-])cc(C(F)(F)F)cc1[N+](=O)[O-] | -20% | 6% | -1.7% | 0% | 13% | 4.3% | 1% | 11% | 14.9% | 9% | 43% | -29.6% | 1% | 10% | -3.55% | 43% | 9% | 29%
15 | Oc1cccc2ccncc12 | 7% | 9% | 29.3% | -14% | 14% | 20.4% | 3% | 16% | 22.1% | 13% | 29% | 9.05% | 2% | 14% | 21.1% | 2% | 43% | 58.4%
16 | Cc1cc(N(CCOS(C)(=O)=O)CCOS(C)(=O)=O)ccc1C=Nc1cc(Br)c(O)c(Br)c1 | 4% | 71% (active) | 82.5% (active) | -93% | 63% | 72.6% (active) | 2% | 53% | 84.2% (active) | 4% | 43% | 50.4% | 2% | 24% | 21.1% | 22% | 91% (active) | 95.8% (active)
17 | Oc1cccc(/C=C/c2ccncc2)c1 | 0% | 28% | 75.1% (active) | -4% | 13% | 37.6% | -3% | 25% | 65.5% | -6% | 15% | 25.9% | -6% | 22% | 63.8% | -1% | 12% | 65.5%
18 | CCCCN(CC(O)c1ccc(Cl)cc1)c1ccccc1 (configuration not stated) | -1% | 99% (active) | 98.8% (active) | -2% | 99% (active) | 98.8% (active) | -6% | 98% (active) | 98.8% (active) | 1% | 93% (active) | 98.5% (active) | 1% | 98% (active) | 95% (active) | 1% | 99% (active) | 96.7% (active)
19 | CCc1cccc(CC)c1NC1=C(Cl)C(=O)c2ccccc2C1=O | 99% (active) | 99% (active) | -21.1% | 100% (active) | 99% (active) | 5% | 99% (active) | 99% (active) | 14.5% | 95% (active) | 98% (active) | -26.9% | 99% (active) | 98% (active) | 5.15% | 99% (active) | 98% (active) | 19.1%

Source: PubChem BioAssay (NCI)
